Key:
Assay in all cases: log2 ratio of Biotin-Ahx-Ub-VS probe labelling (fragment/DMSO); higher = less target engagement (more negative = stronger competition), active = hit call of the paper (q ≤ 0.05, log2 ratio ≤ -1)
Conditions in all cases: compound concentration: 200 uM; treatment time: 3 h
[1] = molecular target: T1, OTUD6B (UniProt Q8N6M0)
T1 sequence (whole entry): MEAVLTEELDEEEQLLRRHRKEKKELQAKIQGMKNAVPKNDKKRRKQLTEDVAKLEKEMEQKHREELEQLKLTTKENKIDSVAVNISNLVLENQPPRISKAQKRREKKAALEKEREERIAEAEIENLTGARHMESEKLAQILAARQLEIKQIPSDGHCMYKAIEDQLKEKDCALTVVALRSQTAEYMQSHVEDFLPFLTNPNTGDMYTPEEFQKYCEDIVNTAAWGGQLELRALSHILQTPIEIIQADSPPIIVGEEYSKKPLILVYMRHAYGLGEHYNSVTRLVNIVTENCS
Summary of the method: (§1)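 Labelling with Biotin-Ahx-Ub-VS (0.5 µM final, 1 h) followed a 3 h triplicate treatment of HEK293T lysate (495 µg per sample, Tris/CHAPS/IGEPAL buffer with protease inhibitors) with fragment at 200 µM or vehicle. Labelled DUBs were NeutrAvidin-enriched, digested with LysC and trypsin, and run by diaPASEF LC-MS/MS. The values, average log2 fragment/vehicle ratios by unpaired t-test, come from global-median-normalised Spectronaut label-free quantities. Proteins with ≥2 unique peptides were used.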

[2] = molecular target: T2, OTUD7B (UniProt Q6GQQ9)
T2 sequence (whole entry): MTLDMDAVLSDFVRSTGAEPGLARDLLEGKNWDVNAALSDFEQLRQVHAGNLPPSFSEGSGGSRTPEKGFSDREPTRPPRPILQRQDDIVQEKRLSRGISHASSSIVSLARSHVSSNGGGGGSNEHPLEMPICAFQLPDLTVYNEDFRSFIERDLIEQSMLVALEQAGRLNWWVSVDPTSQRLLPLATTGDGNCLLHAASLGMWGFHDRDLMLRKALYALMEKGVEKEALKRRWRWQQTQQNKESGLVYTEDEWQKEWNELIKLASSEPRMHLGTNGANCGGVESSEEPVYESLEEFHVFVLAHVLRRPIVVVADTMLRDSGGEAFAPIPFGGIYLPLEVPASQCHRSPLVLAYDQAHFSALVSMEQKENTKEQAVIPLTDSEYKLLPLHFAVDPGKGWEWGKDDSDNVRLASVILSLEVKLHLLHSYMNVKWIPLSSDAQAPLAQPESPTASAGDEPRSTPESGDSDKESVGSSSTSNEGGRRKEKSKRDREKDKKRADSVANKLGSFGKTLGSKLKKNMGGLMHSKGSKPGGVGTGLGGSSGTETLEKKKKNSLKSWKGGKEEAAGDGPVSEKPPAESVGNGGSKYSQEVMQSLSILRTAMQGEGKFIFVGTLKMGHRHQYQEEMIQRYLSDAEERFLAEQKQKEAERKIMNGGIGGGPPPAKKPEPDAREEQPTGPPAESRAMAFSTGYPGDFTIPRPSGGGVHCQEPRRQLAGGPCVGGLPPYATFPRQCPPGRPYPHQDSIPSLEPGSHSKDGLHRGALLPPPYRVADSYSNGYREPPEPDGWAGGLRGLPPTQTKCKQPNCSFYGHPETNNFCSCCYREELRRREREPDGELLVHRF
Summary of the method: as §1

[3] = molecular target: PRPF8 (UniProt Q6P2Q9)
Summary of the method: as §1

[4] = molecular target: T3, PSMD7 (UniProt P51665)
T3 sequence (whole entry): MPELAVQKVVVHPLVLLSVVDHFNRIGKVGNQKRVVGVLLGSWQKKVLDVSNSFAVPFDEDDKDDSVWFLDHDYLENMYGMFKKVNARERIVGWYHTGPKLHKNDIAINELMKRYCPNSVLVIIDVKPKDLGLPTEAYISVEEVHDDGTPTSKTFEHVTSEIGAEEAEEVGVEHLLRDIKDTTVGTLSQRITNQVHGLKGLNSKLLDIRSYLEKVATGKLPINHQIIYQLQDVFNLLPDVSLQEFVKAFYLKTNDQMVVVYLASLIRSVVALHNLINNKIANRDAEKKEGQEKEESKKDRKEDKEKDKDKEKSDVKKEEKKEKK
Summary of the method: as §1

[5] = molecular target: UCHL1 (UniProt P09936)
UCHL1, sequence (P09936 whole entry, looked up): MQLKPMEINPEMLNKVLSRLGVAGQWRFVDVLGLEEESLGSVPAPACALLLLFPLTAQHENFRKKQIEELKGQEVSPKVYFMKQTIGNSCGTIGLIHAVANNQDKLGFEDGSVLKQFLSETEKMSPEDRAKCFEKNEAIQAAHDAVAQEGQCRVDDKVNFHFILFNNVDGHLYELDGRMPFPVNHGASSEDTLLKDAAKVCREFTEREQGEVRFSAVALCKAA
Summary of the method: as §1

[6] = molecular target: T4, UCHL3 (UniProt P15374)
T4 sequence (whole entry): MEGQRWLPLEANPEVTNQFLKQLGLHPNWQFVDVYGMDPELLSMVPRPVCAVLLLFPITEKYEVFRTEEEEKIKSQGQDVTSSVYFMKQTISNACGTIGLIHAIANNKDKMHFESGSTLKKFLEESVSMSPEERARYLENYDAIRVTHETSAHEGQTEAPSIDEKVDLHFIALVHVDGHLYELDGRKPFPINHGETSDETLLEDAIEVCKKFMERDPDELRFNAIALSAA
Summary of the method: as §1

[7] = molecular target: T5, UCHL5 (UniProt Q9Y5K5)
T5 sequence (whole entry): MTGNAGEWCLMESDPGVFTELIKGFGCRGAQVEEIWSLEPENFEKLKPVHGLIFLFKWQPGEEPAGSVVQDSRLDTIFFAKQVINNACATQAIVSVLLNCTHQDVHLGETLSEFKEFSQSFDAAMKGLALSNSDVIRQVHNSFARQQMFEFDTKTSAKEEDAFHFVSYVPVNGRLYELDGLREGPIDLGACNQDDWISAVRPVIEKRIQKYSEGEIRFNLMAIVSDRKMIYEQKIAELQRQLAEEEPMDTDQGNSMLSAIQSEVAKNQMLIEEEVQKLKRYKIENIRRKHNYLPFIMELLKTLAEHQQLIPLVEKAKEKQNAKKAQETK
Summary of the method: as §1

[8] = molecular target: USP10 (UniProt Q14694)
USP10, sequence (Q14694 whole entry): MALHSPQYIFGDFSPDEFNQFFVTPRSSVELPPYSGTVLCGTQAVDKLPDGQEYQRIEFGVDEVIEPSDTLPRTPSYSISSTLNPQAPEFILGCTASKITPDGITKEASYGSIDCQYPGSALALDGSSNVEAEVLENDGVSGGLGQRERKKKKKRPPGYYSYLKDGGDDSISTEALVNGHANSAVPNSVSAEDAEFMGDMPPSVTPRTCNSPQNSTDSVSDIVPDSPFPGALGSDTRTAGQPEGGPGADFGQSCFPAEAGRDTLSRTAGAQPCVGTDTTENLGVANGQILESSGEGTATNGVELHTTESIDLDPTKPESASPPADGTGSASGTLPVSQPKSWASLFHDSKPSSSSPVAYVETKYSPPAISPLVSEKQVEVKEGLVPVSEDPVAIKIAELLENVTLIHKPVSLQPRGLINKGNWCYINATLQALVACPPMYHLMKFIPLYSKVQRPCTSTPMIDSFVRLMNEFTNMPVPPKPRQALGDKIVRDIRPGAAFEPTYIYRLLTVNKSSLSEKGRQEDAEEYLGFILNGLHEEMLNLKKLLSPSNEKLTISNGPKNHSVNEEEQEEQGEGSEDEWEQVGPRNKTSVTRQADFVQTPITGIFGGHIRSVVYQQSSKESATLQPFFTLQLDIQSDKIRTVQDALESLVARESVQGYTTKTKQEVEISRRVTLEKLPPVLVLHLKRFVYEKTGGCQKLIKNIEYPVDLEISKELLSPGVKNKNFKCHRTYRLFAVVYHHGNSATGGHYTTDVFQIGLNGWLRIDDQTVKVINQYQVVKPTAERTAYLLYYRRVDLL
Summary of the method: as §1

[9] = molecular target: T6, USP15 (UniProt Q9Y4E8)
T6 sequence (whole entry): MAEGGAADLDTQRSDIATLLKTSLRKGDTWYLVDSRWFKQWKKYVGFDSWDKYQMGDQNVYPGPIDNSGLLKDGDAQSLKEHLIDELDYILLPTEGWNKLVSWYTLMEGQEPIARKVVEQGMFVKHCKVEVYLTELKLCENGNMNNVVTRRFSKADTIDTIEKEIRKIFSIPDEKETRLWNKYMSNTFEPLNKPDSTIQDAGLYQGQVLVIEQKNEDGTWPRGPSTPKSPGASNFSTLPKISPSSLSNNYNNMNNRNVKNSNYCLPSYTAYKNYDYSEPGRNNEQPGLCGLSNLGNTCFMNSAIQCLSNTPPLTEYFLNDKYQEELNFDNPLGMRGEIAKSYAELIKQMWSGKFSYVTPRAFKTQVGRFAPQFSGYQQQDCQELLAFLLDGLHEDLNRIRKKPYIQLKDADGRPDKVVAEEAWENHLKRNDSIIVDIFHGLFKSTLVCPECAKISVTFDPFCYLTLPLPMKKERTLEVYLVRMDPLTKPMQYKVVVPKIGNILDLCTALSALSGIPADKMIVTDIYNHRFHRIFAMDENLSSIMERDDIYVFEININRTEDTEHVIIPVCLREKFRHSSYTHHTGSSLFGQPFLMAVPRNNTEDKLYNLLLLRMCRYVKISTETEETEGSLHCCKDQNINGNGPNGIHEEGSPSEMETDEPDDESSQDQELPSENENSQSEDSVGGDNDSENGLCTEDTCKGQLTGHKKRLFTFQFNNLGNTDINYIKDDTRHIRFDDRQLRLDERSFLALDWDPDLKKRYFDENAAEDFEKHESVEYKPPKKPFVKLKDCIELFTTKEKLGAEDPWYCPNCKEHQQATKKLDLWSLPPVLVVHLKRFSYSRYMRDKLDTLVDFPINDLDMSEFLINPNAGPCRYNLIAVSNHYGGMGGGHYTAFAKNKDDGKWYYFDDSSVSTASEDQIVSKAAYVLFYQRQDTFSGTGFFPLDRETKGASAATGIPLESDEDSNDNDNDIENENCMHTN
Summary of the method: as §1

[10] = molecular target: USP16 (UniProt Q9Y5T5)
USP16, sequence (Q9Y5T5 whole entry, looked up): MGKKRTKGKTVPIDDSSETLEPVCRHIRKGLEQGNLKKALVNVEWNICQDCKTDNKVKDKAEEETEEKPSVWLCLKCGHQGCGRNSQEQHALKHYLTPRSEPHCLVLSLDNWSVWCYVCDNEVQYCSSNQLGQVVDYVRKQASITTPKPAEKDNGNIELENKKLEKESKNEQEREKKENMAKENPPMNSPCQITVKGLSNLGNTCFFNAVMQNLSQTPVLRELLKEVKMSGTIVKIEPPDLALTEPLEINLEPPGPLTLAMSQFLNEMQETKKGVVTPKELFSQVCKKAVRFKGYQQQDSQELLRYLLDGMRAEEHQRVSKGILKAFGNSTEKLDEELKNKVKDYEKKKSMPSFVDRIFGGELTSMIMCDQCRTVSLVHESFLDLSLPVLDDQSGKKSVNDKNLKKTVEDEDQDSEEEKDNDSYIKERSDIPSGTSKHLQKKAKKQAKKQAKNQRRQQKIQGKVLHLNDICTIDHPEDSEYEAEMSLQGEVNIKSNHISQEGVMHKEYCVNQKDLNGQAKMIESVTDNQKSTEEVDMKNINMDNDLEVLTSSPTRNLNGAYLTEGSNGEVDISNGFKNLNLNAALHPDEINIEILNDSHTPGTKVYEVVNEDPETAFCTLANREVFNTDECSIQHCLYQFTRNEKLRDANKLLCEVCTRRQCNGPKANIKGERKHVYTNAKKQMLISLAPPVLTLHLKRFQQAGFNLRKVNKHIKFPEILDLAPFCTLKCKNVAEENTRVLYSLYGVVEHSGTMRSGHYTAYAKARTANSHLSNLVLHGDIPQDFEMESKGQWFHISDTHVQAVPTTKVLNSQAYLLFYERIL
Summary of the method: as §1

Measured: log2 ratio of Biotin-Ahx-Ub-VS probe labelling

CCC1c2ccsc2CCN1C(=O)CCl (stereo not given)
inactive: [1] -0.158 | [2] -0.505 | [3] 0.237 | [4] -0.0765 | [6] -0.00293 | [7] -0.25 | [8] -0.134 | [9] -0.298 | [10] -0.5
active: [5] -1.35
